The values below come from PubChem BioAssay.

Calls of active or inactive are those of the source.

Test [1] deals with PRMT1 (protein arginine N-methyltransferase 1). Put plainly: small molecules binding arginine methyltransferase PRMT1 – biochemical, small-molecule microarray, 635 nm fluorescence, primary screen (AID 1088).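 Further: binding of Prmt1 protein to compounds spotted on small-molecule microarray slides.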 As to conditions: higher = more signal.
Test [2] can be described thus: growth effects on S. cerevisiae YJM789 – YJM789 clinical isolate, OD600, 24 h, basal, primary screen (AID 1089).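 Further: growth of clinical yeast isolate S. cerevisiae YJM 789 seeded 1000 cells per well; test concentration not given here.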 To be noted: higher = more signal, called active from +8 up or from −8 down.
A short description of test [3]: S. pombe growth modifiers, basal conditions – strain 972, OD600, 24 h, no modulator, primary screen (AID 1090).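 Further: basal condition with compound alone and no growth modifier present; test concentration not given here.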 As to conditions: S. pombe 972 growth, higher = more signal, called active from +8 up or from −8 down.
Test [4] can be described thus: budding yeast growth modifiers under rapamycin – strain BY4716, OD600, 96 h, primary screen (AID 1091). Further: test concentration not given here. To be noted: S. cerevisiae BY4716 + rapamycin, higher = more signal, called active from +8 up or from −8 down.
In test [5] the target is Torsin-1A-interacting protein 2 (Homo sapiens) (UniProt Q8NFQ8). Kind of test: small molecules binding lysate-expressed LULL1 – cell lysate, human LULL1 lysate, 635/667 nm fluorescence, primary screen (AID 1092).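 Further: probe is lysate of COS7 cells overexpressing human LULL1; score merges per-feature 667 nm fluorescence with signal-to-noise.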 To be noted: small-molecule microarray, hLULL1 lysate binding, 635 nm fluorescence; higher = more signal.
The nature of test [6]: optical density change of DRC41 E. coli – strain DRC41, OD650, 24 h, E. coli filamentation project, primary screen (AID 1093).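 Further: MC1000 strain lacking acrAB efflux and sulA so SOS filamentation is blocked; test concentration not given here.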 To be noted: E. coli DRC41 growth, higher = more signal, called active from +8 up or from −8 down.
Test [7] is described as follows: probe aLefty2 binding to arrayed compounds – biochemical, biotinylated probe, 635/667 nm fluorescence, primary screen (AID 1094).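 Further: score merges spot fluorescence near 667 nm with spot signal-to-noise ratio.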 To be noted: small-molecule microarray, higher = more signal.
The test system of test [8] is Noggin (protein binding on small-molecule microarray). Put plainly: small molecules binding Noggin protein – biochemical, 635/667 nm fluorescence, primary screen (AID 1095).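 Further: score merges 667 nm feature fluorescence with signal to noise over triplicate slides.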 To be noted: 635 nm fluorescence, higher = more signal.
For test [9], the target named is Neurogenic locus notch homolog protein 3 (Homo sapiens) (UniProt Q9UM47). Put plainly: small molecules binding NOTCH3 protein – biochemical, 635/667 nm fluorescence, primary screen (AID 1096). To be noted: small-molecule microarray, 635 nm fluorescence, higher = more signal.
Test [10] in a line: probe aEGFR binding to arrayed compounds – biochemical, biotinylated probe, 635/667 nm fluorescence, primary screen (AID 1097).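 Further: probe is a biotinylated anti-EGFR antibody binding compounds printed on slides; score combines fluorescence near 667 nm and signal to noise of each spot.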 To be noted: small-molecule microarray, higher = more signal.
Test [11] deals with Plasmodium falciparum Sir2 (PF13_0152, Sir2A). Put plainly: Plasmodium falciparum Sir2A binding compounds – biochemical, small-molecule microarray, 635 nm fluorescence, primary screen (AID 1098).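 Further: score merges spot fluorescence intensity with its signal-to-noise ratio.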 As to conditions: fluorescence 635 nm, higher = more signal.
Test [12] is described as follows: probe aDKK1 binding to arrayed compounds – biochemical, biotinylated probe, 635/667 nm fluorescence, primary screen (AID 1099).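 Further: score merges 667nm spot fluorescence with signal to noise across triplicate slides; reference of the scale not given here.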 To be noted: small-molecule microarray, higher = more signal.
Test [13] can be described thus: probe aCHRDL2 binding to arrayed compounds – biochemical, biotinylated probe, 635/667 nm fluorescence, primary screen (AID 1100). As to conditions: small-molecule microarray, higher = more signal.
Test [14] is described as follows: change in splice reporter luminescence, either direction, cell-based, HEK293, spliceosome inhibition project, primary screen (AID 1101).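 Further: HEK293 cells carrying a splicing-competent luciferase reporter gene; test concentration not given here.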 To be noted: HEK293 splicing luciferase reporter, 24 h, higher = more signal, called active from +8 up or from −8 down.
Test [15] concerns the target Fibroblast growth factor 10 (Homo sapiens) (UniProt O15520). Kind of test: compounds binding fibroblast growth factor 10 – biochemical, small-molecule microarray, 635 nm fluorescence, primary screen (AID 1102). As to conditions: FGF10 binding, fluorescence 635 nm, higher = more signal.
The test system of test [16] is glycogen synthase kinase-3 (GSK3A per assay name; protocol says GSK3B). Put plainly: compounds binding glycogen synthase kinase-3 – biochemical, small-molecule microarray, 635 nm fluorescence, GSK3A, primary screen (AID 1103). Further: the record names both GSK3A and GSK3B. To be noted: fluorescence 635 nm, higher = more signal.
The target of test [17] is Epidermal growth factor receptor (Homo sapiens) (UniProt P00533). Kind of test: compounds binding epidermal growth factor receptor – biochemical, small-molecule microarray, 635 nm fluorescence, primary screen (AID 1104).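 Further: score merges 667 nm emission intensity with spot signal to noise over triplicate slides.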 To be noted: EGFR binding, higher = more signal.
Test [18] has as its target Follistatin-related protein 3 (Homo sapiens) (UniProt O95633). Put plainly: compounds binding follistatin-related protein 3 – biochemical, small-molecule microarray, 635 nm fluorescence, primary screen (AID 1105).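 Further: score merges emission near 667 nm and signal to noise per printed spot across three slides.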 To be noted: FSTL3 binding, higher = more signal.
Test [19] addresses Dickkopf-related protein 1 (Homo sapiens) (UniProt O94907). Put plainly: small molecules binding DKK1 protein – biochemical, small-molecule microarray, 635 nm fluorescence scan, primary screen (AID 1106).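 Further: score merges emission near 667 nm with signal to noise over three replicate slides.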 As to conditions: higher = more signal.
For test [20], the system named is Inhibin beta A chain (activin A). Kind of test: small molecules binding activin A – biochemical, small-molecule microarray, 635 nm fluorescence scan, primary screen (AID 1107).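 Further: mouse activin A protein probed at 4.33 µg/mL on printed slides; score merges bound-protein fluorescence near 667 nm with spot signal-to-noise.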 As to conditions: INHBA, higher = more signal.

Sequence of Torsin-1A-interacting protein 2 (Homo sapiens) (Q8NFQ8 whole entry, looked up): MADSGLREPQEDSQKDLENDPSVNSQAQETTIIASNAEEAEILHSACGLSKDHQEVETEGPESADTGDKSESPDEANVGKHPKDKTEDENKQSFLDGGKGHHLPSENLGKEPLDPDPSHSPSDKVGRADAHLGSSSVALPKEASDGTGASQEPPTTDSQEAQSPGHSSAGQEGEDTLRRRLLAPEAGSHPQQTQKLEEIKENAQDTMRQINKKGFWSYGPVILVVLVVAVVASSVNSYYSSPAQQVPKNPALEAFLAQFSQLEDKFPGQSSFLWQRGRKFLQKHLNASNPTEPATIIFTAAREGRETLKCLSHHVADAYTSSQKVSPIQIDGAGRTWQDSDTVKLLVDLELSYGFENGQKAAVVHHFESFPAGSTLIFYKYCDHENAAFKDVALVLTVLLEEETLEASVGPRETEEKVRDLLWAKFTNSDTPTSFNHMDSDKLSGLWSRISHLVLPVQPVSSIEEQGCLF
Sequence of Neurogenic locus notch homolog protein 3 (Homo sapiens) (Q9UM47 whole entry, looked up): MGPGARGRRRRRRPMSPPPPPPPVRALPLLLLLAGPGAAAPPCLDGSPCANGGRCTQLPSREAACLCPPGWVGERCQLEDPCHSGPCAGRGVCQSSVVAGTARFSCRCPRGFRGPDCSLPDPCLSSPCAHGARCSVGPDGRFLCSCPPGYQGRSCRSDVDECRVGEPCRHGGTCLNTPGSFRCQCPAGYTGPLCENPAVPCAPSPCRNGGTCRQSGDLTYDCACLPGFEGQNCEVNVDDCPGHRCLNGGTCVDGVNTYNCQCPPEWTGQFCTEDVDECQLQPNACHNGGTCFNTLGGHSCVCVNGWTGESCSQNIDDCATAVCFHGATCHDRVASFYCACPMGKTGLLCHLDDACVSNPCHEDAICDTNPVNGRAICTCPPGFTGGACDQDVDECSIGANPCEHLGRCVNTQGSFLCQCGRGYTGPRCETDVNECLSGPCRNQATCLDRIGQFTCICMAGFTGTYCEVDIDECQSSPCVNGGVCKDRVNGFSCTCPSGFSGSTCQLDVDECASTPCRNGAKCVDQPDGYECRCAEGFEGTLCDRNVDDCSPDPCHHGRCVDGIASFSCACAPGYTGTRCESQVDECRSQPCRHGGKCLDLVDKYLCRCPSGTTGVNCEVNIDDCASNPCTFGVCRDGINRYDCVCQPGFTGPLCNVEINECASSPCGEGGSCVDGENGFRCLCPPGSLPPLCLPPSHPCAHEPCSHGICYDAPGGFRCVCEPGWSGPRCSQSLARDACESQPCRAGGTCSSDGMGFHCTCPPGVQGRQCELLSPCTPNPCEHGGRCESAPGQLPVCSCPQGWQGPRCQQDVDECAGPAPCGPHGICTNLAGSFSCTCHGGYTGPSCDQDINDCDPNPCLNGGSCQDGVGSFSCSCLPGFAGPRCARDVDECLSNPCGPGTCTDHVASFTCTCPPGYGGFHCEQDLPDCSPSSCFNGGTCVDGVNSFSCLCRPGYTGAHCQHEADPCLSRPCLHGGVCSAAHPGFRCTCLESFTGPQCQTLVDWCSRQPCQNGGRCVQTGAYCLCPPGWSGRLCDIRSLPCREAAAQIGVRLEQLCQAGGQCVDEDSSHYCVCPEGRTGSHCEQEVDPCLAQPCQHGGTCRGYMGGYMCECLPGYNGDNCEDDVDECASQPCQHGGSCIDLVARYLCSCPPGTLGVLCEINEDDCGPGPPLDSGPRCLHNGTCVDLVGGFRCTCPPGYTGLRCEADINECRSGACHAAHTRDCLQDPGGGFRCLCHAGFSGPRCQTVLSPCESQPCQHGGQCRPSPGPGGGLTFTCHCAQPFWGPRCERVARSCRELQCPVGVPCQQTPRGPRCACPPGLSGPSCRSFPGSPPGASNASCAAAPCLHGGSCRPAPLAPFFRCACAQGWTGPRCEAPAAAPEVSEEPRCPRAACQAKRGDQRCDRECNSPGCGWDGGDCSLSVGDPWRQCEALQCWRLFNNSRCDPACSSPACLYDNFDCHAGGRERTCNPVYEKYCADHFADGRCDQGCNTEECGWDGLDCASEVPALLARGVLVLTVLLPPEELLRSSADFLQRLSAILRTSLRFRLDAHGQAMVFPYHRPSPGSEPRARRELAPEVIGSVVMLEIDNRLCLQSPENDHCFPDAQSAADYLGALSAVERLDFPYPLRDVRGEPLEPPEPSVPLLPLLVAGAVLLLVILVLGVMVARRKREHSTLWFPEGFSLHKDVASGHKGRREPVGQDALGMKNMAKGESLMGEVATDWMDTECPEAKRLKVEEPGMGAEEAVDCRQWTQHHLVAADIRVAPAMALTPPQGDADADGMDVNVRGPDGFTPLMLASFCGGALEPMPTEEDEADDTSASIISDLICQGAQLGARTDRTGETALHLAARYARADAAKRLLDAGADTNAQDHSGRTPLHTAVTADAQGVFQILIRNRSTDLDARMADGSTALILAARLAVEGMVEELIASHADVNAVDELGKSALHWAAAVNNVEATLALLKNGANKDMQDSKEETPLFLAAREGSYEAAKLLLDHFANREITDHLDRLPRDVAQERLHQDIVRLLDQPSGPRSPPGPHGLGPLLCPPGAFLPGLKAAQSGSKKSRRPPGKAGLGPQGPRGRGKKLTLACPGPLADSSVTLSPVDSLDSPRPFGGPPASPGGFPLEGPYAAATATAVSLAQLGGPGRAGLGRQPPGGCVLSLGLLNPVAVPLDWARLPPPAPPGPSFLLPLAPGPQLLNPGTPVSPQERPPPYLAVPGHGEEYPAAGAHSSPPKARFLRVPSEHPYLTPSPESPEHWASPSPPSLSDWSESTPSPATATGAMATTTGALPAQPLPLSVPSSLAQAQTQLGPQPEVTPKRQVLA
Sequence of Follistatin-related protein 3 (Homo sapiens) (O95633 whole entry, looked up): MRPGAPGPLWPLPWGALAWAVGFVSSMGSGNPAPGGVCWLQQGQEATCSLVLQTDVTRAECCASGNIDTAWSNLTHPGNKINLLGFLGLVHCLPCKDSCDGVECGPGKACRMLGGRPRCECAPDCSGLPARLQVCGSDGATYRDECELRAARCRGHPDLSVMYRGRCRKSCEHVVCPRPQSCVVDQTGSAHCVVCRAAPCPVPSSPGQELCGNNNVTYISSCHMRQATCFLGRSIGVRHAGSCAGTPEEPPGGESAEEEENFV
Sequence of Fibroblast growth factor 10 (Homo sapiens) (O15520 whole entry, looked up): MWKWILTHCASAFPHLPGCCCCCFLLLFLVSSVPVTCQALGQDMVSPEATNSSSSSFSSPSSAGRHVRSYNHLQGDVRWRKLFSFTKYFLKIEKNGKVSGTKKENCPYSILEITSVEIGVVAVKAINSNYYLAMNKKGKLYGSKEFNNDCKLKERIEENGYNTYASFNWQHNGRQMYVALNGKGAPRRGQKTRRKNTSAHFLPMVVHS
Sequence of Epidermal growth factor receptor (Homo sapiens) (P00533 whole entry, looked up): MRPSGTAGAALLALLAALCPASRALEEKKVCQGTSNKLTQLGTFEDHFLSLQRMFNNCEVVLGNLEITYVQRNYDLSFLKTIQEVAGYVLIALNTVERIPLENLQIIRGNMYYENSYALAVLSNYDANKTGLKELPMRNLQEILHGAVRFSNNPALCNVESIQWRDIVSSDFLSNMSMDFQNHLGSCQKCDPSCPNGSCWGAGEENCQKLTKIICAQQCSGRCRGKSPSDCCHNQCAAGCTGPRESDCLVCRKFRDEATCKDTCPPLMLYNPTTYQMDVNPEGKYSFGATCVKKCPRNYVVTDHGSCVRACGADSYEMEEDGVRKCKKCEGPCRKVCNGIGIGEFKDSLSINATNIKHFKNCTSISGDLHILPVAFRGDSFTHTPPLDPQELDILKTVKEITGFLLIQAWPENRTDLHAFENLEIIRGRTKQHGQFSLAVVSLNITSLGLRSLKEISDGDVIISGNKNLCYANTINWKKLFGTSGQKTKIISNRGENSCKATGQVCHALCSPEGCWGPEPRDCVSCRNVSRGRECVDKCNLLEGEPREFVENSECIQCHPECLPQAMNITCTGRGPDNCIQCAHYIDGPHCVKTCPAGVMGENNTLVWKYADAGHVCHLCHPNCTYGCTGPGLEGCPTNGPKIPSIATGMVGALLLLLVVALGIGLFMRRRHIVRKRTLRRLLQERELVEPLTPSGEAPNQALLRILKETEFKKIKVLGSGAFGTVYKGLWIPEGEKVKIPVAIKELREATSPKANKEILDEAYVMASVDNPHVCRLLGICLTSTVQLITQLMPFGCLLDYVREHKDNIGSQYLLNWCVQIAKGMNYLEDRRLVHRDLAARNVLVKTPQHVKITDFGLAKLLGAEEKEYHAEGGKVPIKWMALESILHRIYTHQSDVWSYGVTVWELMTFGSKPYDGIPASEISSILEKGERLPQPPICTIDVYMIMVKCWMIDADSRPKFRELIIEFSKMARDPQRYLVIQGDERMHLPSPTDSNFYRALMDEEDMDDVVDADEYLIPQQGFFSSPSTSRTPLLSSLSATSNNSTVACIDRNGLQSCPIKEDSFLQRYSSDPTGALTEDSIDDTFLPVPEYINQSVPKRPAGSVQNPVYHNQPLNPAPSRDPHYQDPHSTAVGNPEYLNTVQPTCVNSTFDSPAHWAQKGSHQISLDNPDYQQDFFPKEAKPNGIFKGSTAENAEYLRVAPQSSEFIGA
Sequence of Dickkopf-related protein 1 (Homo sapiens) (O94907 whole entry, looked up): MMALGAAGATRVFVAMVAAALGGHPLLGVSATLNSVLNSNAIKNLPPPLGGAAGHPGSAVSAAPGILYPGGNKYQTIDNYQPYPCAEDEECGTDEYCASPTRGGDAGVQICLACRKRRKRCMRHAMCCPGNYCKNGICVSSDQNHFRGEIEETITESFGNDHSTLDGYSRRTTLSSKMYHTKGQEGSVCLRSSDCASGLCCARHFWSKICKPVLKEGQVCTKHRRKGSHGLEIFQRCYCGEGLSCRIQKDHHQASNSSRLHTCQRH

As to `Cc1cc2c(nc1C)CCCCN2CC(C)ON=C[C@@H](C)[C@H](OCc1ccccc1)C(C)C` (stereo not given in full), the composite z-score is -0.766 in [1]; -1.02 in test [5]; -0.204 in test [7]; -0.913 in [8]; -1.01 in test [9]; -0.3 in [10]. The composite z-score in [11] was -0.504; in test [12] it was -0.873; in [13] it was -0.122; in [15], -1.92; in test [16], -1.05; in test [17], -1.85. Moreover, the composite z-score in test [18] is -0.934; in [19], -0.969; in test [20], 0.911. For the same compound, the z-score in test [2] was -0.715 (inactive); in test [3], -14.4 (active); in [4], 0.365 (inactive); in test [6], 0.162 (inactive); in [14], -0.037 (inactive).
As for `COc1ccc(O[C@@H]2[C@H](O)CO[C@H]2C=Cc2ccccc2)cc1`, the composite z-score in [1] was 0.619; in test [5], 0.108; in test [7], -0.214; in [8], 0.146; in test [9], -0.167; in test [10] it was -0.148. Further, the composite z-score in test [11] is 0.1; in test [12], -0.274; in test [13], -0.379; in test [15] it was 0.0279; in test [16] it was -0.0395; in test [17], -0.033. Further, the composite z-score in [18] is -0.267; in [19], -0.275; in [20], 0.799. Besides, the z-score in test [2] is -2.63 (inactive); in [3], -3.17 (inactive); in test [4], -0.856 (inactive); in test [6], 0.473 (inactive); in test [14], -0.878 (inactive).
Regarding `COc1ccc(C#C[C@@H]2C=C[C@H](OC(C)=O)[C@@H](COC(C)=O)O2)cc1`, the composite z-score in test [1] is 0.474; in test [5] it was 0.387; in [7], 0.0164; in test [8], 0.622; in test [9] it was 0.493; in test [10], -0.122. Further, the composite z-score is 0.647 in test [11]; -0.174 in [12]; -0.289 in [13]; 0.465 in [15]; 0.185 in test [16]; 0.586 in test [17]. The figures for the composite z-score in [18], in test [19] and in test [20] were 0.842, 0.476 and 1.18, respectively. The z-score is -0.551 (inactive) in test [2]; -2.35 (inactive) in [3]; -0.451 (inactive) in test [4]; 1.04 (inactive) in test [6]; -0.613 (inactive) in [14].
As for `C=CC[C@@H]1C=C[C@H](ON=C[C@@H](C)[C@H](OCc2ccccc2)C(C)C)[C@@H](CO)O1`, the composite z-score in [1] is 0.261; in [5], 0.602; in test [7], -0.228; in test [8], -0.244; in test [9], -0.0585; in [10], -0.146. In addition, the composite z-score is 1.07 in test [11]; -0.5 in test [12]; -0.353 in test [13]; -0.483 in test [15]; -0.363 in test [16]; -0.852 in test [17]. For the same compound, the composite z-score in [18] was -0.568; in [19], -0.189; in test [20], -0.291. Further, the z-score in test [2] is -1.46 (inactive); in test [3], -3.98 (inactive); in test [4], -0.515 (inactive); in test [6] it was 0.15 (inactive); in test [14], 0.305 (inactive).
As for `CCOC(=O)NN=C1C[C@@H](O)[C@@H](O)[C@@H]2[C@@H]3C(=O)N(C(C)(C)C)C(=O)[C@@H]3CC[C@H]12`, the composite z-score in test [1] was -0.247; in test [5] it was -0.3; in test [7], -0.101; in [8], 0.708; in [9] it was 0.235; in test [10] it was 0.039. The composite z-score in test [11] is 0.217; in test [12] it was 0.0171; in test [13], -0.398; in test [15], 0.338; in test [16] it was 0.666; in [17] it was 0.705. For the same compound, the composite z-score in test [18] is 0.635; in test [19] it was 0.739; in test [20], 0.103. In addition, the z-score in test [2] is 0.438 (inactive); in test [3], 0.277 (inactive); in test [4], -0.397 (inactive); in [6], 0.443 (inactive); in [14], -0.626 (inactive).
